HT1080 IDH1KD tx – qHTS for induction of synthetic lethality in tumor cells producing 2HG: qHTS for the HT-1080-IDH1KD cell line; HT-1080 IDH1 knockdown viability, ATP luminescence, 48 h; 360,000 tested, 2% active; AID 686971, 2013; Potency, µM (top dose mostly 46.1 µM), for the others: at the highest dose activity, negative = toxicity, usual class: cytotoxic;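 note: potency is the fitted concentration of half-maximal effect; 0% = DMSO wells and -100% = cell-free medium wells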
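After a 2 h attachment period, IDH1KD HT-1080 cells took pin-transferred compound for 48 h at 37 °C; ATP-based luminescence after 10 min room-temperature reagent incubation reported viability.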
TDP1 cell noCPT – qHTS for Inhibitors of human tyrosyl-DNA phosphodiesterase 1 (TDP1): qHTS in cells in absence of CPT | DT40 Tdp1-/- hTDP1 cells, no CPT, ATP luminescence, 48 h | Potency, µM (titrated, usually from 46.2 µM), inactives show top-dose activity change, negative = growth inhibition, hits mostly inhibitors | 420,000 tested, 15% active; note: potency is the fitted concentration of half-maximal effect; nearly all actives have a fitted effect of over 55% in size
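Seeded 400 DT40-hTDP1 cells/well (vehicle DMSO, no 20 nM CPT); pinned compounds; ≥48 hr at 37 °C; CellTiter-Glo luminescence as viability measure.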
HT1080-NT tox – qHTS for induction of synthetic lethality in tumor cells producing 2HG: qHTS for the HT-1080-NT fibrosarcoma cell line; HT-1080-NT fibrosarcoma viability, CellTiter-Glo ATP luminescence, 48 h; Potency, µM (highest dose often 46.1 µM), without a hit: at the highest dose activity, negative = less viability, hits mostly cytotoxic; 360,000 tested, 1.6% active;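 note: NT is the 2HG producing partner of a matched IDH1 knockdown line; potency is the fitted concentration of half-maximal effect; 0% = DMSO-treated cells and -100% = media-only wells without cells; nearly all actives have a fitted effect of over 55% in size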
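A 48-hour cytotoxicity screen used HT-1080-NT cells plated 2 hours before compound delivery. ATP-based CellTiter-Glo luminescence measured viability, normalized to DMSO and no-cell controls.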
IL1B secr inh – qHTS for Inhibitors of Inflammasome Signaling: IL-1-beta AlphaLISA Primary Screen. THP-1 LPS/ATP IL-1B secretion, AlphaLISA, 16 h; active compounds read low. activity change, % at 57.5 µM. 360,000 tested, 4.7% active; in the data active = activity change below about -50%; inconclusive = mostly about -30% to -49%
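THP-1 cells pretreated 1 hr with compounds (up to 57.5 uM final), then stimulated with LPS (250 ng/mL final) plus ATP (1.25 mM final); secreted IL-1B measured by AlphaLISA after 16 hr, decreased signal indicating inhibition.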
DT40 TDP1 CPT – qHTS for Inhibitors of human tyrosyl-DNA phosphodiesterase 1 (TDP1): qHTS in cells in presence of CPT; chicken DT40 Tdp1-/-;hTDP1 cells + 20 nM CPT, ATP luminescence, 48 h; Potency, µM (top dose mostly 46.2 µM), for inactives: at the top dose activity change, negative = growth inhibition, hits mostly inhibitors; 420,000 tested, 12% active; AID 686979, 2013; note: potency is the fitted concentration of half-maximal effect; nearly all actives have a fitted effect of over 55% in size
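Chicken DT40 Tdp1-/- cells stably complemented with human TDP1 were seeded at 400 cells/well in medium containing 20 nM camptothecin, exposed to pin-transferred compounds, and grown at 37 °C for at least 48 hr. Viability was read as ATP luminescence.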
* marks the source's active call; other numbers are inactive results; u = inconclusive; x = no result shown; [ ] = dose if it differs, or a comment. An excerpt weighted towards active compounds, which were near 19% of everything screened. Unless noted, calls come from the whole dose curve; as a rule, active = well fitted curve in the direction sought with a large enough effect; inconclusive = small, poorly fitted or top-dose-only effect, or another doubt; inactive = no such curve, though single readings can be large; an effect the other way counts as inactive or inconclusive. Unless noted, % is set by controls: 0 for no effect and ±100 for the full control effect.

SMILES	HT1080 IDH1KD tx	TDP1 cell noCPT	HT1080-NT tox	IL1B secr inh	DT40 TDP1 CPT
O=C(COc1ccc2ccccc2c1CN1CCOCC1)N1CCc2ccccc21	u	u	u	-73.9*	u
O=C(Nc1nnc(COc2ccc(Cl)cc2)s1)c1cccs1	20.1%	11.6µM*	9.9%	1.1	14.6µM*
Cc1nc2ccc(S(=O)(=O)Nc3cccc(-c4nc5cccnc5s4)c3C)cc2s1	-3.5%	25.9µM*	-15.9%	40.7	u
O=C(Nc1ccc(C(=O)N2CCCCC2)cc1)c1nsc2ccccc12	x	20.6µM*	x	x	20.6µM*
Cc1cc(C)cc(N=c2c([N+](=O)[O-])nn(-c3cccc(Cl)c3)n2O)c1	u	u	-7.8%	-1.2	11.2µM*
COc1ccc2nc(N3CCCCC3)c(/C=C3\SC(=S)NC3=O)cc2c1	-22.2%	u	u	27.9	u
Cc1nn(CCCC(=O)NCc2ccccc2Br)c(=O)c2c1sc1ccccc12	x	-20.5%	x	x	-26.3%
COc1ccc(CC(=O)N(Cc2ccccc2)c2cccc(C)c2)cc1OC	-7.8%	14.6µM*	2.8%	u	u
CN(C)C(=O)Nc1ccccc1CC[N+](=O)[O-]	-0.9%	-12.8%	1.8%	-64.8*	15.2%
Cc1ccccc1OCCn1c(=N)n(C(C)C)c2ccccc21	x	6.51µM*	x	x	8.2µM*
Cc1cccc(N2CCN(C(=O)c3cc4c(=O)n(C)c5ccccc5c4s3)CC2C)c1 (stereo unspecified)	x	2.31µM*	x	x	u
CCOC(=O)C1(Cc2cccc(OC)c2)CCN(Cc2cccn2-c2ccccn2)CC1	-23.8%	u	-20.5%	-11.9	-24.7%
CC(C)(C)NC(=O)C(c1ccco1)N(C(=O)Cn1nnc(-c2ccc(F)cc2)n1)c1cccc(F)c1 (stereo unspecified)	6.2%	20.6µM*	4.4%	-3.6	u
O=[N+]([O-])c1nn(-c2ccc3c(c2)OCCO3)n(O)c1=NCc1ccc(F)cc1	-2.5%	u	-4.0%	-75.6*	u
CC(O)(c1cccc(F)c1)c1nc(-c2cncnc2)cs1 (stereo unspecified)	6.0%	-23.6%	11.1%	68.2	u
CCN(CC)C(=O)C1=C(C)N(CCCOC)C(=O)C(CC(=O)NC(c2ccccc2)c2ccccc2)C1 (stereo unspecified)	-0.5%	7.31µM*	0.3%	3.6	5.8µM*
CC(C)(C)N(Cc1ccccc1)C(=O)CN1C(=O)c2ccccc2S1(=O)=O	18.6%	20.6µM*	12.7%	1.6	u
Cc1c(C(=O)O)c(C(=O)O)c2n1CCS2	12.4%	-9.7%	-4.1%	30.3	-6.8%
C[C@@H](CN=[N+]=[N-])CN1CC[C@H](NC(=O)OCc2ccccc2)CCC1=O	5.2%	u	10.0%	19.8	u
O=C(O)c1ccc(COCC(F)(F)C(F)F)o1	14.6%	8.0%	23.2%	8.9	-2.0%
Cc1ccccc1NC(=O)C1CC(Cl)=CCC1C(=O)O (stereo unspecified)	3.6%	13µM*	6.6%	2.9	u
COc1ccc(NC(=O)Nc2ccccc2F)cc1	-8.8%	7.94µM*	u	-26.1	8.2µM*
COc1ccccc1-c1ncn(Cc2cccc(-c3ccccc3)c2)c1CC(C)C	u	18.4µM*	18.4µM*	-90.6*	20.6µM*
Cc1cc(C)n(C(=O)c2ccc(S(=O)(=O)NCC3CCCO3)cc2)n1 (stereo unspecified)	-13.0%	-12.4%	-5.3%	-12.3	6.1%
CCCc1cc(=O)[nH]c(SCC(=O)Nc2cc(S(=O)(=O)N3CCOCC3)ccc2Cl)n1	u	-14.5%	u	-9.2	1.6%
SMILES	HT1080 IDH1KD tx	TDP1 cell noCPT	HT1080-NT tox	IL1B secr inh	DT40 TDP1 CPT
O=C(Nc1ccc(O)c(-c2nc3ccccc3s2)c1)c1cccs1	-8.6%	-21.5%	-11.4%	25.2	-6.3%
CCc1ccc(S(=O)(=O)c2cn(C)c3cc(N4CCOCC4)c(F)cc3c2=O)cc1	x	-29.5%	x	x	-29.4%
Cc1ccc(C2(O)CN(c3ccccc3)C3=[N+]2CCS3)cc1 (stereo unspecified)	-5.3%	u	-3.5%	-75.6*	u
CC1(C(=O)NS(=O)(=O)c2ccc3c(c2)CCO3)CCN1C(=O)Cc1ccc(-c2ccccc2)cc1 (stereo unspecified)	-2.3%	-9.4%	0.9%	19.0	-3.8%
COc1ccccc1/C=C/CN1CCC(n2nccc2NC(=O)CCc2ccccc2)CC1	0.0%	11.6µM*	-13.8%	-28.3	14.6µM*
CC(NC(=S)Nc1ccc(OC(F)F)cc1OC(F)F)C(C)(C)C (stereo unspecified)	-5.2%	u	-3.0%	-90.7*	u
COc1ccc(C(C)=O)c(Oc2ccc(S(=O)(=O)N3CCOCC3)cn2)c1	2.6%	-29.7%	-3.8%	-3.9	-4.7%
Cc1ccc(C(=O)O)cc1-n1c(=O)n(Cc2ccccc2)c(=O)c2[nH]cnc21	18.0%	-5.0%	19.7%	10.9	0.1%
CCCN(C(=O)c1cc2c(=O)oc3ccccc3c2s1)c1cccc(Cl)c1	x	-3.3%	x	x	2.9%
Cc1ccc(Cn2c(=O)c3ccccc3n3c(SCC(=O)N4CCCCC4C)nnc23)cc1 (stereo unspecified)	-5.6%	16.4µM*	-3.0%	0.0	18.4µM*
Cc1cc(-c2nn3c(-c4ccccc4)nnc3s2)c2ccccc2n1	-17.3%	18.4µM*	-2.1%	19.3	u
COc1ccc(C(C(=O)NCC2CCCO2)N(C(=O)c2snc(C(N)=O)c2N)c2ccccc2C)cc1OC (stereo unspecified)	-10.6%	u	-11.3%	-10.3	-20.6%
Cc1cc(C)cc(OCCSc2nc3ccc(NC(=O)c4ccc5c(c4)OCO5)cc3s2)c1	x	5.17µM*	x	x	u
CC(NC(=O)c1ccc(-c2ccccc2)cc1)C(c1ccccc1)N1CCOCC1 (stereo unspecified)	-17.2%	13µM*	u	0.0	u
Cc1ccc(-c2nnc(CCC(=O)NCc3csc(C)n3)o2)s1	-1.1%	19.4%	-1.7%	4.5	4.7%
COc1ccc(NC(=O)c2oc3ccccc3c2C)cn1	-3.2%	-11.7%	1.5%	33.6	u
C=CCNC(=S)NCC=C	9.4%	-14.1%	0.3%	14.9	14.7%
CC(C)n1nnnc1C1c2ccccc2C(=O)N1CCOc1ccccc1 (stereo unspecified)	-3.6%	u	10.1%	27.9	-5.2%
Cc1ccc(C)c(NC(=O)CN(C)C(=O)C2CCN(C(=O)Nc3ccccc3)CC2)c1	7.2%	-16.1%	u	-16.4	-1.4%
Cc1ccc(S(=O)(=O)N2C(=O)CCC2C(=O)Nn2cnnc2)cc1 (stereo unspecified)	4.9%	1.3%	11.6%	40.3	3.7%

Screening data deposited in PubChem by National Center for Advancing Translational Sciences (NCATS).
